Reference: ChEMBL document CHEMBL3988442, “University of Dundee, Small-Polar-MMV Screening Library” (2021)
The whole screen tested about 48,000 compounds, of which about 13,000 (27%) showed an effect of 50% or more. This is one part of the list.

Tested on: Wolbachia pipientis
Test: Anti-Wolbachia Cell-Based Screen
Format: functional
Parameters: scale not given: in the data most compounds retested in dose-response had high values
Details: 5 µM

| Structure (SMILES) | Percent Effect |
| --- | --- |
| O=C(CNC(=O)Nc1c(F)cccc1Oc1ccccc1)NC1CC1 | -0.6876% |
| Cn1cc(CNCC2(O)CCCCC2)c(-c2cccnc2)n1 | 2.797% |
| CCCN(CC(=O)OC)C(=O)c1sc(C)nc1C | 1.933% |
| O=C1NC2(CCN(Cc3ccccc3Cl)CC2)CC1c1ccccc1 (configuration not stated) | 14.18% |
| Cc1cccc(-c2noc(CN3CCC(N4CCNC4=O)CC3)n2)c1 | 0.5199% |
| COc1ccc(-c2noc([C@@H](C)NC(=O)CC(C)C)c2C(=O)O)cc1 | 0.3938% |
| COCC1CC2(CCN(Cc3ccc(C)o3)CC2)CN1C(C)C.O=C(O)C(F)(F)F.O=C(O)C(F)(F)F (configuration not stated) | 100.3% |
| CC(C)Nc1n[nH]c2nc(C3CCN(C(=O)c4ccccn4)C3)ccc12 (configuration not stated) | 75.7% |
| Cn1nc(Cn2cccc2)c2c1CN(Cc1ccoc1)C2.O=C(O)C(F)(F)F | -1.566% |
| Cc1nccn1CCC1CCCCN1Cc1ccncc1 (configuration not stated) | 6.487% |
| O=C(NCCOc1ncc(Cl)cc1Cl)NCc1ccncc1 | -21.42% |
| COc1cccc(-c2noc(C3CCN(CC(N)=O)C3)n2)c1 (configuration not stated) | 113.2% |
| CC(Cc1cn(CCc2nc(N)cc(O)n2)nn1)c1ccccc1 (configuration not stated) | 116.8% |
| COc1ccccc1OC1CN(C(=O)C(c2ccc(F)cc2)N(C)C)C1 (configuration not stated) | -23.44% |
| CNC(=O)C1CCN(C(=O)c2ccn(-c3ccc(F)cc3)n2)CC1 | -2.487% |
| Cc1csc(-c2cccc(NC(=O)N3CCOCC3)c2)n1 | -7.869% |
| CC(C)CCN1CCc2c(C(=O)N(C)Cc3ccccn3)nn(C)c2C1.O=C(O)C(F)(F)F.O=C(O)C(F)(F)F.O=C(O)C(F)(F)F | 7.035% |
| CC(C)Cc1cc(C(=O)NCCn2nc3ccccn3c2=O)[nH]n1 | -3.6% |
| C=C1c2ccccc2C(=O)N1CCC(=O)N1CCNC(=O)C1 | -10.5% |
| O=C(c1ccc2cccc(F)c2n1)N1CCN(CCn2cccc2)CC1 | 4.444% |
| COc1cccc(-c2noc(CN3CCOCC3C)n2)c1 (configuration not stated) | 120.5% |
| CCS(=O)(=O)N1CCC2(CC1)CC[C@@]1(C(=O)N(C)C)CN(C(C)=O)C[C@@H]21 | -13.65% |

| Structure (SMILES) | Percent Effect |
| --- | --- |
| Cc1ccc(S(=O)(=O)NCCNC(=O)c2cncnc2C)cc1 | 2.217% |
| COc1ncccc1-c1nc(-c2ccccn2)nn1C1CCS(=O)(=O)C1 (configuration not stated) | 10.63% |
| Cc1n[nH]c(C)c1NC(=O)CCc1cccc(C2CCCN(C)C2)n1 (configuration not stated) | 122.5% |
| COCc1ccc(CNC(=O)C2=NN(c3ccccc3)C(=O)CN2)cc1 | -5.383% |
| CO[C@@H]1CC[C@H]2[C@H]1OCCN2C(=O)COc1ccc(C)cc1 | 102.2% |
| CCn1cc(CN2CCCC2c2nc(-c3ccccc3)no2)cc1C#N (configuration not stated) | -29.44% |
| CC(C)c1noc(C(C)N2CCN(CCO)CC2)n1 (configuration not stated) | -1.52% |
| OCCC1CN(c2nc(-c3ccncc3)nc3c2CCNCC3)CCO1 (configuration not stated) | -20.05% |
| CC[C@H](C)Nc1nccc(-c2cnc3sc(C)cn3c2=O)n1 | 91.04% |
| Cc1cnnn1Cc1nnn2c1CN(Cc1ccccn1)CCC2.O=C(O)C(F)(F)F | -8.238% |
| Cc1noc(C)c1-c1nc(C2CCCN(C(=O)C(C)C)C2)ccc1CO (configuration not stated) | 110.5% |
| CN1CC(C(=O)NCc2cccnc2OCC(F)(F)F)CC1=O (configuration not stated) | 1.673% |
| Cc1noc(C)c1CN(C)Cc1csc(-c2ncccn2)n1 | 0.1209% |
| O=C(CN1CCCC1c1nc(-c2ccccn2)no1)N1CCNCC1 (configuration not stated) | 2.337% |
| CC(C)c1cnc(CN(C)C2CCN(CCc3ccncc3)C2)o1 (configuration not stated) | -3.327% |
| CCn1cnnc1CNC(=O)N(C)Cc1ccc(Cl)cc1Cl | -3.326% |
| NC(=O)CCS(=O)(=O)Cc1ccc(OCC(F)(F)F)cc1 | -2.639% |
| Cc1nc(CN2CCC3(C2)CN(Cc2ccco2)C3)cs1 | 129% |
| Cc1nc(COc2ccc(N(C)S(C)(=O)=O)cc2)sc1C | 78.79% |
| CC(C)n1ccnc1C1CCCN(c2ccncc2F)C1 (configuration not stated) | 20.23% |
| CN1CCCN(c2ncnc(N3CCOCC3)c2N)CC1 | 103.9% |
| CC(C)CCC(=O)NCCc1ccn(-c2ccccc2)n1 | 127.8% |

| Structure (SMILES) | Percent Effect |
| --- | --- |
| Cc1nc(CSCCC(=O)NCc2ccc(N(C)C)cc2)cs1 | 100.6% |
| Cn1cc(CN2CCC(c3[nH]ncc3S(C)(=O)=O)C2)cn1 (configuration not stated) | 89.03% |
| Cc1ccc(F)cc1NC(=O)CCn1cncn1 | -7.237% |
| CC(C)CN1CCC(NC(=O)N(C)Cc2csc3ccccc23)CC1 | 14.6% |
| CCC(C)N(Cc1ccncc1)C(=O)CCC(=O)OC (configuration not stated) | -41.55% |
| CCCNc1ncc(C2CC(=O)NCc3nc4ccccn4c32)cn1 (configuration not stated) | 19.88% |
| CC(C)CCN(C)C(=O)c1nc(S(C)(=O)=O)n2ccccc12 | 1.111% |
| COc1ccc2c(O)c(NC(=O)NCC3CC3)cnc2c1 | -18.39% |
| Cc1nc(CN2C[C@@H]3CN(C(=O)c4ccco4)C[C@@H]3C2=O)cs1.O=C(O)C(F)(F)F | -11.8% |
| CC(=O)N1CCC2(CC1)COCCN2CCN(C)C.O=C(O)C(F)(F)F.O=C(O)C(F)(F)F | 6.129% |
| Nc1nc2c(c(N3CCCC(c4nnc5ccccn45)C3)n1)CCNC2 (configuration not stated) | -10.49% |
| CCOc1ccccc1C(C(=O)O)N(C)Cc1nnc(C)o1 (configuration not stated) | 103.2% |
| Cc1c(C(=O)NS(=O)(=O)c2ccc(F)cc2)cnn1CC(C)C | 6.603% |
| CCCn1cc(C(=O)NCc2nnc(-c3ccc(C)nc3)o2)c(C)n1 | 141.9% |
| CCS(=O)(=O)N1CCC(c2nc3ccc(-c4ccccc4)cn3n2)CC1 | -9.682% |
| CC(=O)N1CCc2c(nc(-c3cccnc3)nc2N(C)CC(O)CO)C1 (configuration not stated) | -2.171% |
| CC[C@@H](CO)Nc1nccc(-c2cnc3sc(C)cn3c2=O)n1 | 82.9% |
| CO[C@H]1CCN(c2nnc(C)s2)C[C@@H]1Cc1ccccc1.O=C(O)C(F)(F)F | 94.02% |
| Cl.Cl.OC(CN1CCN(Cc2ccccc2)CC1)C1CC1 (configuration not stated) | 1.667% |
| Cc1nnc(C2Cc3ccccc3CN2Cc2ncc(C(C)(C)C)o2)o1 (configuration not stated) | 21.52% |
| CN(C)[C@@H]1CCN(c2ncc(F)cn2)[C@H]1Cc1ccccc1.O=C(O)C(F)(F)F.O=C(O)C(F)(F)F | 3.414% |
| CCc1noc(C(C)N(C)CC(=O)Nc2c(C)cccc2C)n1 (configuration not stated) | -11.68% |

| Structure (SMILES) | Percent Effect |
| --- | --- |
| COc1cc(C(C)=O)ccc1SCC(=O)Nc1cc(C)n[nH]1 | 8.192% |
| Cc1n[nH]c(C2CN(C(=O)c3cc(C)sc3C)CCO2)n1 (configuration not stated) | -9.628% |
| CC(C)Nc1ncnc2c1CCN(C(=O)NCc1cccnc1)CC2.O=C(O)C(F)(F)F | -1.871% |
| CC(C)C[C@H](N)COc1cccc(F)c1Oc1ccc(Cl)cc1 | 75.53% |
| CC(NC(=O)CCCc1nc(C(C)(C)C)no1)c1nnc2n1CCC2 (configuration not stated) | 7.07% |
| O=C(NCc1ccco1)[C@H]1C[C@@H]2CCN(c3ccncn3)C[C@@H]2O1.O=C(O)C(F)(F)F | 48.28% |
| CC(=O)N1CCN(Cc2ccc(C)o2)CC2(CC(=O)N(C)C2)C1.O=C(O)C(F)(F)F (configuration not stated) | 88.46% |
| NCC(=O)N1CCC2(CC1)CN(C(=O)Cc1ccc(Cl)cc1)CCO2 | 111% |
| CCCOC1CCCN(c2nc(COC)nc3c2cnn3C)C1 (configuration not stated) | 118.8% |
| CC(C)c1nnc(NC(=O)Cc2ccc(F)cc2)[nH]1 | -66.88% |
| CC(C)Cc1cc(C(=O)NCCc2nnc(N)s2)n(C)n1 | 6.947% |
| Cc1nnc(C(C)NCC2(c3ccc(Cl)cc3)CCCC2)o1 (configuration not stated) | 5.084% |
| Cc1cc(C)c(CNC(=O)N2CCOC(c3ccccc3)C2)c(=O)[nH]1 (configuration not stated) | 99.02% |
| COc1ccc(CCNC(=O)C2CCC(Cn3cnnn3)CC2)cc1 (configuration not stated) | -2.407% |
| Cc1ccsc1CNC(=O)c1ccc(N2CCNC2=O)cc1 | 1.647% |
| CN(C)c1nc(N)nc(CN2CCCC2c2ccsc2)n1 (configuration not stated) | 99.77% |
| COc1cccc(CNC(=O)CCNS(=O)(=O)c2ccc(C)cc2)c1 | 91.68% |
| COC(=O)c1cccc(S(=O)(=O)Nc2ncc(C)s2)c1 | -16.51% |
| Cc1noc(CCCC(=O)Nc2ncccc2Br)n1 | -19.61% |
| Cn1ccnc1SCCNc1ccnc(C(F)(F)F)n1 | 2.447% |
| CCNC(=O)N1CC(c2nc(Cc3ccccc3)no2)C1 | -5.949% |
| N[C@@H]1c2ccccc2C2(CCN(C(=O)c3ccc(CO)o3)CC2)[C@H]1O | 13.24% |

| Structure (SMILES) | Percent Effect |
| --- | --- |
| COC(=O)c1cc(OCC2CCC2)cc(C(=O)N[C@@H]2CNCC[C@H]2O)c1 | 8.764% |
| COCCN1C(=O)CC(N2CCN(c3ccc(OC)cc3)CC2)C1=O (configuration not stated) | 6.624% |
| COCc1nc2ncc3c(=O)n(-c4ccc(C(C)=O)cc4)ccc3n2n1 | 38.7% |
| CS(=O)(=O)NCCNC(=O)NC1(c2ccc(Cl)cc2)CCC1 | -10.79% |
| CSCCC(O)C(=O)N1CCN(Cc2cccc(Cl)c2)CC1 (configuration not stated) | 8.238% |
| O=C(c1ccc(F)cc1)N1C[C@@H]2CN(c3ncccn3)C[C@@H]2C1 | 2.652% |
| O=C(NCCNc1ncccn1)c1ccc(Cl)s1 | 24.49% |
| COc1ccccc1[C@@H]1CN(Cc2csc(C(C)=O)c2)C[C@H]1C(=O)O | -15.68% |
| CN1C(=O)CCN(C(=O)C2CC=CC2)c2ccccc21 | 2.91% |
| CCCn1nc2c(cc1=O)CN(Cc1nnc(C3CC3)o1)CC2 | 20.46% |
| CC(C)c1nc(CN2CCOC(CNc3cccnn3)C2)cs1 (configuration not stated) | 87.62% |
| Cc1nn(-c2ccccc2)c2nc(C(C)(C)CN3CCN(C)CC3)[nH]c12 | 102.6% |
| O=C1NCC(C(=O)Nc2ncc(Cc3ccc(F)cc3)s2)N1 (configuration not stated) | 110.5% |
| CC1(Cc2ccc(Cl)cc2)Cc2cc(CCC(=O)O)ccc2O1 (configuration not stated) | 128.5% |
| CC(NS(=O)(=O)CC1(C#N)CCCC1)c1cccc(-n2cccn2)c1 (configuration not stated) | -9.973% |
| Cn1cnnc1C1CCN(C(=O)CCCOc2ccccc2F)CC1 | -1.592% |
| Cc1cnn(CC2CN(CC(=O)N3CCc4ccccc43)CCO2)c1 (configuration not stated) | -2.09% |
| CC1CCN(CCNC(=O)c2ccccc2N2CCOCC2)CC1 | -0.8532% |
| COCCNS(=O)(=O)c1ccc(Cl)c(C(=O)N(C)Cc2sccc2C)c1 | 1.059% |
